In PubChem BioAssay (NCATS):
“And” between values parts separate entries of the source, which are not always exact repeats. Equal values may be shown once. Records with an inconclusive call do not appear. The source made the active and inactive calls. Unless noted, calls come from the whole dose curve; as a rule, active = well fitted curve in the direction sought with a large enough effect; inconclusive = small, poorly fitted or top-dose-only effect, or another doubt; inactive = no such curve, though single readings can be large; an effect the other way counts as inactive or inconclusive.

Key:
[1] = system: Zika virus NS2B-NS3 protease (unlinked complex); assay: Primary screen GU Rhodamine qHTS for Zika virus inhibitors: Unlinked NS2B-NS3 protease assay (AID 1347159); note: % is set by controls: 0 for no effect and ±100 for the full control effect; nearly all actives have a fitted effect of over 60% in size
How it was run: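 Percent inhibition came from the 15-min rise in Rhodamine110 fluorescence (1.5 microM substrate, ~15% conversion), normalized to no-inhibitor and no-enzyme wells and Hill-fitted. Unlinked protease, 25 nM, pH 8.0 Tris buffer; compounds up to 114 microM, 15-min preincubation.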

[2] = system: Zika virus NS2B-NS3 protease (linked construct); assay: Primary screen NINDS Rhodamine qHTS for Zika virus inhibitors (AID 1347160); note: nearly all actives have a fitted effect of over 55% in size
How it was run: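 Rhodamine110-peptide cleavage (1.5 µM substrate) by 25 nM linked NS2B-NS3 enzyme at pH 8.0 (Tris, Tween 20), after 15 min RT preincubation with compounds; 15-min fluorescence change normalized to controls and Hill-fitted.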

[3] = target: Calcium and integrin-binding protein 1 (Homo sapiens) (UniProt Q99828); assay: Primary qHTS for Identification of Calcium Integrin Binding Protein 1 (CIB1) Competitor (AID 1508620);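 note: GST tagged CIB1 binding a fluorescein labelled alphaIIb integrin peptide tracer; top concentration of the series differs between compounds; % is set by controls: 0 for no effect and ±100 for the full control effect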
How it was run: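 Fluorescence polarization competition: GST-tagged CIB1 (1 uM final) preincubated with compound 15 min at room temperature, then FITC-labelled alphaIIb peptide (100 nM final) added. After 15 min at room temperature, polarization read at Ex 480/Em 540.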

[4] = Primary qHTS for inhibitors of nuclear receptor binding SET domain protein 2 (NSD2) in an isogenic RCH-ACV NSD2 p.E1099K mutant (9B) (AID 1645876); note: nearly all actives have a fitted effect of over 70% in size; note: potency is the fitted concentration of half-maximal effect
[5] = target: Luciferin 4-monooxygenase (Photinus pyralis) (UniProt P08659); assay: Primary firefly luciferase (FLuc) qHTS assay for identification of artifact compounds. (AID 1845220); note: nearly all actives have a fitted effect of over 60% in size
How it was run: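 Enzymatic FLuc inhibition assay: compounds pre-exposed to luciferin/ATP (10 uM each) for 15 min, then purified P. pyralis enzyme at 10 nM added. Read-out: luminescence at 5 min.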

[6] = system: Nanoluciferase (engineered Oplophorus gracilirostris luciferase); assay: Primary Nanoluciferase (NLuc) qHTS assay for identification of artifact compounds. (AID 1845222);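 note: NLuc secreted into diluted conditioned medium of S16 cells; 0% = DMSO and -100% = no enzyme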
How it was run: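 S16 cell supernatant NLuc, 1:55; cpds qHTS; 15 min RT dark; Nano-Glo substrate 1:100, 5 min; luminescence; Hill fit of % inhibition.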

[7] = system: C33A; assay: Primary qHTS to identify gynecologic anti-cancer compounds using libraries of approved drugs and bioactive compounds (AID 1345084); conditions: Gynecologic cancer cell panel viability, ATPlite luminescence, 48 h; series mostly up to 57.5 µM; note: nearly all actives have a fitted effect of over 55% in size; note: potency is the fitted concentration of half-maximal effect
How it was run: (§1)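 Five-concentration response, 48 h; readout is ATP-driven luciferase luminescence.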

[8] = system: CASKI; assay: as above; conditions: Gynecologic cancer cell panel viability, ATPlite luminescence, 48 h; series mostly up to 57.5 µM
How it was run: as §1

[9] = system: Es-2; assay: as above; conditions: Gynecologic cancer cell panel viability, ATPlite luminescence, 48 h; series mostly up to 57.5 µM
How it was run: as §1

[10] = system: HeLa; assay: as above; conditions: Gynecologic cancer cell panel viability, ATPlite luminescence, 48 h; series mostly up to 57.5 µM
How it was run: as §1

[11] = system: Hek293T; assay: as above; conditions: Gynecologic cancer cell panel viability, ATPlite luminescence, 48 h, control line for the selectivity index; series mostly up to 57.5 µM
How it was run: as §1

[12] = system: JEG-3; assay: as above; conditions: Gynecologic cancer cell panel viability, ATPlite luminescence, 48 h; series mostly up to 57.5 µM
How it was run: as §1

[13] = system: OV90; assay: as above; conditions: Gynecologic cancer cell panel viability, ATPlite luminescence, 48 h; series mostly up to 57.5 µM
How it was run: as §1

[14] = system: Tov-21-G; assay: as above; conditions: Gynecologic cancer cell panel viability, ATPlite luminescence, 48 h; series mostly up to 57.5 µM
How it was run: as §1

[15] = system: Tov112D; assay: as above; conditions: Gynecologic cancer cell panel viability, ATPlite luminescence, 48 h; series mostly up to 57.5 µM
How it was run: as §1

[16] = Primary qHTS for inhibitors of nuclear receptor binding SET domain protein 2 (NSD2) in an RCH-ACV wild type WT cells (2C) (AID 1645877); note: nearly all actives have a fitted effect of over 70% in size; note: potency is the fitted concentration of half-maximal effect
[17] = target: Glutathione peroxidase 1 (Homo sapiens) (UniProt P07203); assay: Primary qHTS Assay for Inhibitors of Recombinant Selenoprotein Glutathione Peroxidase 1 (GPX1) (AID 1845191); note: nearly all actives have a fitted effect of over 65% in size
How it was run: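 GR-coupled readout: NADPH consumption tracked by fluorescence, ex 340/em 450 nm, at t=0 and after 15 min at RT. Final mix 10 nM GPX1, 1 mM GSH, 0.5 mM CHP, 0.5 mM NADPH, 100 nM GR, 0.01% BSA, following 30 min enzyme–compound preincubation.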

[18] = target: Phospholipid hydroperoxide glutathione peroxidase GPX4 (Homo sapiens) (UniProt P36969); assay: Primary qHTS Assay for Inhibitors of Recombinant Selenoprotein Glutathione Peroxidase 4 (GPX4) (AID 1845192); conditions: outcome: dose series up to 50 µM unless noted; note: nearly all actives have a fitted effect of over 65% in size
How it was run: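 Steps: GPX4 plus compound, 30 min RT; add GR/GSH/NADPH master mix; start with cumene hydroperoxide; read 340/450 nm fluorescence at 0 and 15 min. Finals were 200 nM GPX4, 1 mM GSH, 0.5 mM CHP, 0.5 mM NADPH, 100 nM GR.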

[19] = P-glycoprotein substrates identified in KB-8-5-11 adenocarcinoma cell line, qHTS therapeutic library screen (AID 1346987); note: nearly all actives have a fitted effect of over 65% in size; note: potency is the fitted concentration of half-maximal effect
How it was run: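 Human cervical adenocarcinoma KB-8-5-11 cells, selected in colchicine to over-express P-gp and assayed without it, were exposed for 72 h to titrated compounds. An ATP-based luminescent viability signal gave AC50.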

[20] = qHTS drug screen for cell cycle checkpoint inhibitors in PARPi-resistant BRCA-mutant ovarian cancer cell lines. (AID 1963452; calls by dose curve); conditions: PEO1/OlaR viability, CellTiter-Glo luminescence, 96 h, stronger effect = lower value
How it was run: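 PEO1, PEO4 and PEO1/OlaR ovarian cancer cells, 600 per well, exposed 96 h at 37C to a dilution series. Viability read by CellTiter-Glo luminescence, normalized to DMSO and empty wells; activity summarized as Z-AUC.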

Chain of Phospholipid hydroperoxide glutathione peroxidase GPX4 (Homo sapiens) (P36969 whole entry, looked up): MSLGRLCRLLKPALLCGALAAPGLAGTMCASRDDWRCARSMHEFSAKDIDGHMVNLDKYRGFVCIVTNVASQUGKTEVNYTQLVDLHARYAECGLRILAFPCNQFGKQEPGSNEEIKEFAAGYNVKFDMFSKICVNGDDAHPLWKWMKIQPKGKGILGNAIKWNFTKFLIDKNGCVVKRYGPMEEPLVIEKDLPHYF
Chain of Glutathione peroxidase 1 (Homo sapiens) (P07203 whole entry, looked up): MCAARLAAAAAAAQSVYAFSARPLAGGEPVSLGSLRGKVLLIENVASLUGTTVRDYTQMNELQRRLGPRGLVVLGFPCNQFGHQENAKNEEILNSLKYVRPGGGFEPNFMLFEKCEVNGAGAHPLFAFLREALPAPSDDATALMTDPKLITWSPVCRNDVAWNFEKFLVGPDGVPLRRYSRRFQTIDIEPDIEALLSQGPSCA
Chain of Calcium and integrin-binding protein 1 (Homo sapiens) (Q99828 whole entry, looked up): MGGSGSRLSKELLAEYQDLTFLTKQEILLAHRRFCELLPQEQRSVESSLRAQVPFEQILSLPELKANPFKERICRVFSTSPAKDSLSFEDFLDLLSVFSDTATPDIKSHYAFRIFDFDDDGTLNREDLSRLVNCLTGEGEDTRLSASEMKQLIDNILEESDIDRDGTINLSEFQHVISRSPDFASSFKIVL

O=C(CC1NCCC[C@H]1O)Cn1cnc2cc(Br)c(Cl)cc2c1=O (stereo not given in full)
inactive: Potency [1] | Potency [2] | outcome [3] | Potency [4] | Potency [5] | Potency [6] | Potency [7] | Potency [8] | Potency [9] | Potency [10] | Potency [11] | Potency [12] | Potency [13] | Potency [14] | Potency [15]

CCN(CC)Cc1cccc(/C=C/c2nc3ccc(F)cc3c(=O)n2-c2ccccc2Cl)n1
active: Potency [4] 14.5 µM | Potency [16] 12.9 µM
inactive: Potency [1] | Potency [2] | outcome [3] | Potency [17] | Potency [18] | Potency [5] | Potency [6] | Potency [7] | Potency [8] | Potency [9] | Potency [10] | Potency [11] | Potency [12]

Nc1ccc(N)c([N+](=O)[O-])c1
inactive: Potency [7] | Potency [8] | Potency [9] | Potency [10] | Potency [11] | Potency [12] | Potency [14] | Potency [15]

Cc1cc(CN)cc(C)c1NC(=O)c1ccc(-c2cc(Cl)ccc2Cl)o1
active: Potency [19] 20.6 µM | Potency [4] 18.3 µM | Potency [16] 9.16 µM
inactive: Potency [1] | Potency [2] | outcome [3] | Potency [17] | Potency [18] | Potency [5] | Potency [6] | Potency [7] | Potency [8] | Potency [9] | Potency [10] | Potency [11] | Potency [12] | Potency [13] | Potency [14] | Potency [15]

COc1ccc(C2(CNC(=O)[C@](C)(Cc3c[nH]c4ccccc34)NC(=O)Nc3ccc([N+](=O)[O-])cc3)CCCCC2)nc1
active: Potency [16] 20.5 µM
inactive: Potency [2] | outcome [3] | Potency [17] | Potency [18] | Potency [5] | Potency [6] | Potency [7] | Potency [8] | Potency [9] | Potency [10] | Potency [11] | Potency [12] | Potency [13] | Potency [14] | Potency [15]

C[C@@H](O[C@H]1OCCN(Cc2n[nH]nc2CN(C)C)[C@H]1c1ccc(F)cc1)c1cc(C(F)(F)F)cc(C(F)(F)F)c1
active: Potency [4] 16.3 µM | Potency [16] 14.5 µM
inactive: Potency [1] | Potency [2] | outcome [3] | Potency [17] | Potency [18] | Potency [6] | Potency [7] | Potency [8] | Potency [9] | Potency [10] | Potency [11] | Potency [12] | Potency [13] | Potency [14] | Potency [15]

C=C1C(=O)O[C@@H]2[C@H]1[C@H](O)C[C@]1(C)[C@@H](O)CC=C(C)[C@@H]21
active: Potency [4] 11.5 µM | Potency [16] 7.28 µM
inactive: Potency [1] | Potency [2] | Potency [18] | Potency [5] | Potency [6] | Potency [7] | Potency [8] | Potency [9] | Potency [10] | Potency [11] | Potency [12] | Potency [13] | Potency [15]

C[C@H](NC(=O)C(C)(C)Oc1ccc(C(F)(F)F)cn1)[C@@H](Cc1ccc(Cl)cc1)c1cccc(C#N)c1
active: Potency [19] 14.6 µM | Potency [4] 16.3 µM
inactive: Potency [1] | Potency [2] | outcome [3] | Potency [17] | Potency [18] | Potency [6] | Potency [7] | Potency [8] | Potency [9] | Potency [12] | Potency [13] | Potency [14] | Potency [15]

CC(=O)Nc1ccc(C(=O)Nc2ccccc2N)cc1
inactive: Potency [1] | Potency [2] | outcome [3] | Potency [17] | Potency [18] | Potency [5] | Potency [6] | Z-AUC [20] -0.302 | Potency [7] | Potency [8] | Potency [15]
active: Potency [4] 3.55 µM and 3.72 µM | Potency [16] 2.82 µM and 3.72 µM | Potency [13] 3.98 µM
-0.146: Z-AUC ([20]; measured here: PEO4 Z-AUC)
-0.636: Z-AUC ([20]; measured here: PEO1 parental Z-AUC)

COc1ccc2c3ccnc4ccc(=O)n(c2c1)c43
inactive: Potency [1] | Potency [2] | outcome [3] | Potency [17] | Potency [18] | Potency [5] | Potency [6] | Potency [7] | Potency [12] | Potency [13]
active: Potency [10] 14.1 µM

CC[C@H]1OC(=O)[C@H](C)[C@@H](O[C@H]2C[C@@](C)(OC)[C@@H](O)[C@H](C)O2)[C@H](C)[C@@H](O[C@@H]2O[C@H](C)C[C@H](N(C)C)[C@H]2O)[C@](C)(O)C[C@@H](C)/C(=N/OCOCCOC)[C@H](C)[C@@H](O)[C@]1(C)O
inactive: Potency [19] | Potency [1] | Potency [2] | outcome [3] | Potency [4] | Potency [16] | Potency [18] | Potency [6] | Potency [7] | Potency [8] | Potency [9] | Potency [10] | Potency [11] | Potency [12] | Potency [13] | Potency [14] | Potency [15]

C[N+]1(C)[C@@H]2CC[C@H]1CC(OC(=O)C(O)c1ccccc1)C2 (stereo not given in full)
inactive: Potency [1] | Potency [2] | outcome [3] | Potency [4] | Potency [16] | Potency [18] | Potency [5] | Potency [6] | Potency [7] | Potency [8] | Potency [9] | Potency [10] | Potency [11] | Potency [12] | Potency [13] | Potency [14] | Potency [15]

CCCCC(=O)N(Cc1ccc(-c2ccccc2-c2nn[nH]n2)cc1)C(C(=O)O)C(C)C (stereo not given)
inactive: Potency [1] | Potency [2] | Potency [4] | Potency [16] | Potency [18] | Potency [5] | Potency [7] | Potency [8] | Potency [9] | Potency [10] | Potency [11] | Potency [12] | Potency [13] | Potency [14] | Potency [15]

CN(C)CC(=O)Nc1ccc2[nH]c(=O)c3ccccc3c2c1
active: Potency [4] 20.5 µM | Potency [16] 23 µM
inactive: Potency [1] | Potency [2] | outcome [3] | Potency [5] | Potency [6] | Potency [7] | Potency [8] | Potency [9] | Potency [10] | Potency [12] | Potency [13] | Potency [15]
